Screening results deposited in PubChem BioAssay by several laboratories.
SMARCA2 act: activators of SMARCA2 function; activation, % at 9.1 µM; AID 652017; MG213 cells, MMTV-luciferase reporter, dexamethasone, overnight; hit rate 1% among 370,000; in the data active means activation above about 7.8%;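 further: 0% = vehicle wells and 100% = reference activator wells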
GASC-1 inh: inhibitors of human GASC-1 (JMJD2C) demethylase. Q9H3R0. GST-JMJD2C(1-420) H3K9me3 demethylation, DELFIA europium. inhibition, % at 2.35 µM. hit rate 0.069% among 330,000;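 active means more than half of a compound's replicate wells show inhibition beyond 50%, single wells judged on their own value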;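 further: signal counts dimethyl H3K9 product captured on neutravidin plate; 0% = median of DMSO wells and 100% = 0.3 times that DMSO median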
Target sequence (Q9H3R0 1-420 limits assumed): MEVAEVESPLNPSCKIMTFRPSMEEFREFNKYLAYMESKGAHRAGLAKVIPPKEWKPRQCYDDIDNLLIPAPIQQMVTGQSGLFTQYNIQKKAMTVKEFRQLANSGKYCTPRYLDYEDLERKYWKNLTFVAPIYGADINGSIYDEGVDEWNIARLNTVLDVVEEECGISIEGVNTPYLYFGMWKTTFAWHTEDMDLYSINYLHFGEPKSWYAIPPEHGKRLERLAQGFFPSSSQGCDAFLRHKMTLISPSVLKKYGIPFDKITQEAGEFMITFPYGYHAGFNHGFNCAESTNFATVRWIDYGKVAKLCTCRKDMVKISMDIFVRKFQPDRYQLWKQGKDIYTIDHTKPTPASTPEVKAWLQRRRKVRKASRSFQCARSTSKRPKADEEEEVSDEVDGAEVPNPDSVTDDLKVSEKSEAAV
MIN6 prolif: MIN6 beta-cell proliferation induction | MIN6 cells proliferation, ATPlite luminescence, 48 h; cells starved in 0.2% serum; 100% = growth in 10% serum | proliferation, % at 10 µM | hit rate 0.29% among 330,000 | AID 2380;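 active means compounds whose signal lies at least 3.5 SD above the mean of all wells on their plate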;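 further: 0% = DMSO-treated cells in low-serum medium and 100% = 10% serum control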
M18AAP inhibitor: blocks P. falciparum M18 aspartyl aminopeptidase. recombinant PfM18AAP, H-Glu-NHMec fluorogenic cleavage. AID 1822. inhibition, % at 7.35 µM. hit rate 1.2% among 290,000;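 active means inhibition above the campaign mean inhibition over all tested compounds plus 3 SD, cut at about 28% in these data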;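 further: 0% = plate median of test compound wells and 100% = 2 mM ZnCl2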
Granule exo inh: lytic granule exocytosis inhibition | inhibition, % at 10 µM | TALL-104 LAMP-1 surface exposure, flow cytometry; cells stimulated with thapsigargin and PMA | hit rate 0.66% among 360,000 | AID 651702;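 active means inhibition above about 55%, limit read from the data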
ALR inh: inhibitors of human sulfhydryl oxidase ALR; P55789; purified ALR, DTT oxidation, H2O2 HRP-luminol luminescence; inhibition, % (concentration not given with the values); hit rate 3.8% among 290,000; AID 485317;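 active means mean replicate inhibition above about 79%, with every replicate also reaching it, limit read from the data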
Target sequence (P55789 whole entry, looked up): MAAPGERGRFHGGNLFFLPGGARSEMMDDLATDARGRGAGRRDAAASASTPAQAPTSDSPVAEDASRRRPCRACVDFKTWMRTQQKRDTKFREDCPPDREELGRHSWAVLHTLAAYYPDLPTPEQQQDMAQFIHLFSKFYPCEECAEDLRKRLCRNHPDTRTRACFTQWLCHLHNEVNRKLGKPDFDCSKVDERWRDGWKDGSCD
* hit, by the source's call; . = not tested or not shown. Compounds with a hit are over-represented: about 5.4% of the library has one in this group of screens.

SMILES | SMARCA2 act | GASC-1 inh | MIN6 prolif | M18AAP inhibitor | Granule exo inh | ALR inh
Cc1occc1C(=O)N(C)CC1CCCN(CCc2ccc(Cl)cc2)C1 (configuration not stated) | 1 | . | . | . | 5 | .
CSCC[C@H](NC(=O)N1CCn2c1nc1ccccc12)C(=O)N1CCCCC1 | -1 | 6 | 3 | 0 | 0 | 98*
O=C(/C=C/c1ccc[nH]1)c1ccccc1 | 4 | -8 | -2 | -5 | -3 | 97*
COc1cc(/C=C/C(=O)OCC(=O)NCCC2=CCCCC2)ccc1O | -1 | -10 | 4 | 9 | -2 | 99*
CCN(CC)c1ccc(/C=C(/C#N)C(=O)NCc2ccccc2)o1 | 5 | -6 | -1 | 18 | 1 | 43
O=C1OCC(CO)(CO)N=C1NNc1ccc(Cl)c(Cl)c1 | 5 | 1 | -4 | 11 | -2 | 100*
COC(=O)[C@]12C[C@H](CC(=O)NCCc3ccccc3OC)C(=O)N(CCc3ccc(OC)c(OC)c3)C1=C[C@H](C(C)C)O[C@@H]2C1CC1 | -3 | . | . | . | . | .
CC(C)OCCCNC(=O)c1cccs1 | -1 | -11 | 0 | 3 | -2 | 0
C=CCC(NC(=O)N(C)C)(C(C)=O)C(=O)OC (configuration not stated) | -2 | . | . | . | 5 | .
O=C1/C(=C/c2ccccc2O)SC(=S)N1Cc1cccnc1 | -3 | -1 | -4 | 8 | 58* | 0
O=C(c1ccc(Cl)c(Cl)c1)N1CCC(=O)N([C@H](COCc2ccc(Cl)cc2)Cc2ccccc2)CC1 | -3 | . | . | . | 8 | .
CCn1c2ccccc2c2cc(/C=N/n3cn[nH]c3=S)ccc21 | -3 | 0 | -1 | 16 | 12 | 98*
O=S(=O)(c1ccc(F)cc1)N1CCCc2nc(-c3ccc(F)cc3)ccc21 | -1 | . | . | . | . | .
Cc1ccc(-c2cc(C(=O)O)c3sc(N4CCCCC4)nc3n2)cc1 | -3 | 10 | 0 | 8 | -6 | 98*
CNc1sc(C(=O)c2ccc(F)cc2)c(N)c1-c1nc2ccccc2s1 | 2 | -1 | -6 | 2 | 4 | 91*
CCOC(=O)C(C)Sc1nc(-c2cccs2)ccc1C#N (configuration not stated) | -4 | 12 | -4 | -1 | -1 | -5
Cn1nnnc1Sc1ncnc2scc(-c3ccc[nH]3)c12 | 0 | -3 | -7 | . | -4 | 94*
CCOc1ccc(Cl)cc1CNCCCSc1ncccn1 | 0 | -4 | -5 | -11 | -3 | -14
Cc1ccc(S(=O)(=O)c2cc(Nc3ccccc3)ccc2O)cc1 | 0 | -1 | -8 | . | 0 | 100*
CCc1nc2c(OCC(=O)C(C)(C)C)cccn2c1N(C=O)Cc1ccc(OC)cc1 | -4 | . | . | . | 2 | .
CC(C)(C)OC(=O)NCCc1ccccc1/C=C/S(=O)(=O)NC1CCCC1 | -3 | . | . | . | . | .
CC(NC(=O)CSc1nc2ccc(N)cc2s1)c1ccccc1 (configuration not stated) | 0 | -10 | 1 | 0 | 3 | 96*
N#CC(C#N)=C1C=C2C=C(N3CCCCC3)CCC2CC1 (configuration not stated) | . | 3 | . | 4 | . | 99*
Cc1c(OCC(F)(F)F)ccnc1CS(=O)c1nc2ccccc2[nH]1 (configuration not stated) | 0 | 4 | 5 | 22 | 20 | 97*
CCCCN(CCCC)CCCNC(=O)Cn1cc(C)c(=O)[nH]c1=O | -4 | . | . | . | . | .
SMILES | SMARCA2 act | GASC-1 inh | MIN6 prolif | M18AAP inhibitor | Granule exo inh | ALR inh
COc1ccc(N2C(=O)CSC2c2ccc(F)cc2)cc1 (configuration not stated) | -2 | 12 | -2 | 4 | 19 | .
Cc1ccc(-n2c(SCC(=O)c3ccc(F)cc3)nnc2-c2cnccn2)cc1 | -4 | . | . | . | . | .
CCCCC(=O)Nc1ccc(NCc2ccc(C)s2)cc1 | -1 | 4 | . | -4 | -28 | 97*
N#Cc1ccc(NC(=O)OC2CC3CC2[C@H]2CCCCN2[C@H]3Cc2ccccc2)cc1 (some centres not stated) | -1 | . | . | . | . | .
O=C1CCCCN1CC(=O)N1CCCC(Nc2ccc(F)cc2)C1 (configuration not stated) | 7 | 31 | -2 | 2 | -9 | 91*
O=c1c2cc3cc(Cl)ccc3nc2ncn1Cc1ccc(Oc2ccccc2)cc1 | -4 | . | . | . | . | .
Cc1ccc2nc(-c3cccc(Cl)c3)c(Cc3ccsc3)n2c1 | 2 | . | . | . | . | .
C/C=C/c1ccc([C@@H]2[C@H](CO)N(S(C)(=O)=O)[C@H]2CN(C)C(=O)CC)cc1 | -5 | . | . | . | . | .
O=C(/C(=C/c1ccccc1)n1cncn1)c1ccc(Cl)cc1Cl | 5 | 8 | 0 | 54* | 6 | 71
O=C(CSc1n[nH]c(=O)n1C1CC1)N1N=C(c2ccc(Cl)cc2)CC1c1ccco1 (configuration not stated) | 4 | 9 | -5 | 5 | 0 | .
O=C(O)CCn1cc(-c2ccc(Cl)cc2)nc1-c1ccncc1 | 2 | 6 | -1 | . | -5 | 77*
Nc1ccc2nc(SCC(=O)Nc3ccc(N4CCOCC4)c(Cl)c3)sc2c1 | -3 | 3 | -5 | 5 | -10 | 99*
COc1ccc(OC)c(N(CC(N)=O)S(=O)(=O)c2ccc(OC)c(OC)c2)c1 | 1 | 3 | 4 | 3 | 1 | 99*
CCCCOc1ccc(C(=O)n2ccc3ccc(-c4ccc5ccn(Cc6cccc(C(=O)OC)c6)c5c4)cc32)cc1 | -1 | . | . | . | . | .
COc1ccc(Nc2nc(C(=O)NCCCN3CCOCC3)cs2)cc1 | -2 | 18 | 0 | -5 | 3 | 83*
O=C(CSc1ncnc2ccccc12)c1cccs1 | 5 | -15 | -3 | -9 | -1 | 99*
CC(C)OC(=O)c1c(NC(=O)C2CC=CCC2C(=O)O)sc2c1CCCCC2 (configuration not stated) | 0 | 6 | -2 | 10 | 16 | 15
CCOc1ccc(NC(=O)CSc2nc3c(c(=O)n2C)SC(C)C3)cc1 (configuration not stated) | -1 | -1 | -2 | -3 | -4 | 98*
CCN1/C(=C/C(C)=O)Sc2ccc(OC)cc21 | -4 | -5 | -4 | -7 | 0 | .
Cc1cc(C)nc(N(C#N)CCOc2ccc(Cl)cc2)n1 | 0 | 0 | -1 | 1 | 77* | -7
CCC(C)c1ccc(NC(=O)CSc2nnc(-c3cccc(C)c3)n2C)cc1 (configuration not stated) | -5 | . | . | . | . | .
C=CCn1c(SCC(=O)Nc2ccc(Br)cc2)nc(O)c(CC)c1=O | -1 | -21 | -2 | -3 | -2 | 98*
CCOc1ccc(NC(c2ccccc2)P(=O)(OC)OC)cc1 (configuration not stated) | 4 | -15 | 0 | 4 | 0 | 89*
CCOc1cccc2cc(-c3csc(NC(=O)CCC(=O)NCCN4CCCCC4C)n3)c(=O)oc12 (configuration not stated) | 7.9* | 3 | -3 | 16 | -2 | 99*
